Some test systems named below: DU-145 prostate; K-562 leukemia; MALME-3M melanoma; MDA-MB-231 breast; RXF 393 renal; SF-268 CNS; SF-295 CNS; SF-539 CNS; UACC-257 melanoma; M14 melanoma.
Holding throughout (assay): NCI-60 one-dose screen, 48 h (100 = growth as untreated, 0 = no growth, -100 = all killed)
What all share (conditions): 10 µM unless noted

Here are results for ten molecules from PubChem BioAssay (NCI).

Several values for one entry are separate records, joined by “and”; a condition that tells them apart may be missing. Equal entries are not always repeated. Compounds without any hit were thinned out: in the full panel of roughly 83,000, 20% have a hit.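 48-hour exposure, single concentration, 96-well plates; percent growth endpoint where 0 means no net growth. Active: below 10.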 Activity calls are given as the source filed them.

Take `Nc1nc2ccccc2c2c(=O)c3ccc(Cl)cc3sc12`: the growth in the test with DU-145 prostate is 97.5% (inactive); in the test with K-562 leukemia it was 90.7% (inactive); with MALME-3M melanoma, 107% (inactive); in the test on MDA-MB-231 breast it was 91% (inactive); in the test on RXF 393 renal, 111% (inactive); in the test with SF-268 CNS, 95.2% (inactive). The growth in the test on SF-295 CNS is 101% (inactive); in the test on SF-539 CNS, 106% (inactive); with UACC-257 melanoma, 105% (inactive); with M14 melanoma, 94.5% (inactive).
Consider `CN(C)CCCn1c2c(c3ccc(N4CCNCC4)cc3c1=O)C(=O)c1ccccc1-2`, for which the growth in the test on DU-145 prostate was -30.1% (active); in the test on K-562 leukemia, -28.5% (active); with MALME-3M melanoma it was 21% (inactive); in the test on MDA-MB-231 breast it was -49.7% (active); in the test with RXF 393 renal it was -78.8% (active); in the test on SF-268 CNS, -24.8% (active). For the same molecule, the growth in the test on SF-295 CNS was -5.76% (active); in the test on SF-539 CNS, 52.7% (inactive); in the test on UACC-257 melanoma, 37.3% (inactive); in the test with M14 melanoma it was 19.4% (inactive).
`O=C(NNc1ccccc1)c1ncc[nH]1`: the growth was 55.8% (inactive) in the test with DU-145 prostate; 7.21% (active) with K-562 leukemia; 54.1% (inactive) in the test with MALME-3M melanoma; 81.5% (inactive) in the test with MDA-MB-231 breast; 107% (inactive) in the test on RXF 393 renal; 59.3% (inactive) in the test on SF-268 CNS. The growth is 90.2% (inactive) in the test on SF-295 CNS, 48.7% (inactive) in the test with SF-539 CNS, 71.5% (inactive) in the test with UACC-257 melanoma and 37.4% (inactive) in the test on M14 melanoma.
On to `C=C(C)[C@@H]1CC[C@]2(C(=O)N3CCN(C)CC3)CC[C@]3(C)[C@H](CC[C@@H]4[C@@]5(C)CC(CCCNC(C)=O)(CCCNC(C)=O)[C@H](OC(C)=O)C(C)(C)[C@@H]5CC[C@]43C)[C@@H]12`, for which the growth in the test with DU-145 prostate was 108% (inactive); in the test with K-562 leukemia, 81.1% (inactive); in the test on MALME-3M melanoma, 98% (inactive); with MDA-MB-231 breast, 108% (inactive); in the test on RXF 393 renal it was 109% (inactive); in the test on SF-268 CNS, 98.9% (inactive). Besides, the growth with SF-295 CNS was 99.4% (inactive); in the test with SF-539 CNS, 101% (inactive); in the test on UACC-257 melanoma, 109% (inactive); in the test on M14 melanoma, 104% (inactive).
For `CC(Sc1ccccc1)C(=O)O` (stereo not given), the growth in the test on DU-145 prostate was 107% (inactive); with K-562 leukemia it was 152% (inactive); in the test on MALME-3M melanoma, 67.5% (inactive); in the test on MDA-MB-231 breast, 93.2% (inactive); in the test on RXF 393 renal it was 94.2% (inactive); with SF-268 CNS, 105% (inactive). Moreover, the growth is 91.8% (inactive) with SF-295 CNS, 103% (inactive) in the test with SF-539 CNS, 103% (inactive) with UACC-257 melanoma and 95.2% (inactive) in the test on M14 melanoma.
For `COC1/C=C/OC2(C)Oc3c(C)c(O)c4c(O)c(c(C=NOC(c5ccccc5)c5ccccc5)c(O)c4c3C2=O)NC(=O)/C(C)=C/C=C/C(C)C(O)C(C)C(O)C(C)C(OC(C)=O)C1C` (stereo not given), the growth in the test with DU-145 prostate was 37.9% (inactive); with K-562 leukemia it was 17.1% (inactive); with MALME-3M melanoma, 23.5% (inactive); with MDA-MB-231 breast it was 8.78% (active); with RXF 393 renal it was -3.93% (active); in the test with SF-268 CNS, 44.2% (inactive). Also, the growth with SF-295 CNS is 1.59% (active); in the test with SF-539 CNS, 31.3% (inactive); in the test on UACC-257 melanoma, 12.2% (inactive); in the test on M14 melanoma it was 23.2% (inactive).
Consider `Clc1ccc(/C=N\N2CCCCCC2)cc1`, for which the growth in the test on DU-145 prostate is 112% (inactive) and 102% (inactive); in the test with K-562 leukemia, 87.7% (inactive); in the test on MALME-3M melanoma, 98% (inactive); in the test with MDA-MB-231 breast, 89.7% (inactive) and 99.9% (inactive); in the test on RXF 393 renal it was 92% (inactive) and 119% (inactive); in the test with SF-268 CNS it was 103% (inactive) and 115% (inactive). The growth with SF-295 CNS was 96.4% (inactive) and 95.9% (inactive); in the test with SF-539 CNS, 115% (inactive) and 92% (inactive); in the test on UACC-257 melanoma it was 104% (inactive) and 109% (inactive); with M14 melanoma, 104% (inactive) and 111% (inactive).
With `O=c1c(/C=C/c2ccco2)nnc2sc(Nc3ccc(Cl)cc3)nn12`, the growth in the test with DU-145 prostate is 111% (inactive); in the test with K-562 leukemia it was 97.9% (inactive); with MALME-3M melanoma, 100% (inactive); in the test with MDA-MB-231 breast, 96.4% (inactive); in the test with RXF 393 renal it was 114% (inactive); in the test on SF-268 CNS, 103% (inactive). Moreover, the growth was 105% (inactive) with SF-295 CNS, 90.6% (inactive) in the test with SF-539 CNS, 104% (inactive) in the test on UACC-257 melanoma and 101% (inactive) in the test on M14 melanoma.
As to `Fc1ccccc1-c1cnn2cc(-c3ccccc3)cnc12`, the growth in the test with DU-145 prostate is 110% (inactive); with K-562 leukemia it was 83.5% (inactive); with MALME-3M melanoma, 109% (inactive); in the test on MDA-MB-231 breast it was 108% (inactive); in the test on RXF 393 renal, 94.9% (inactive); in the test on SF-268 CNS, 88.9% (inactive). For the same molecule, the growth in the test on SF-295 CNS was 98.2% (inactive); in the test on SF-539 CNS, 103% (inactive); with UACC-257 melanoma, 110% (inactive); with M14 melanoma, 105% (inactive).
On to `CC(C)(C)c1cc(NC(=O)Nc2ccc(-c3cn4c(n3)sc3cc(OCCN5CCOCC5)ccc34)cc2)no1`, for which the growth with DU-145 prostate is 35.5% (inactive) and 45.5% (inactive); in the test on K-562 leukemia it was 11.9% (inactive) and 33.9% (inactive); in the test on MALME-3M melanoma it was 28.9% (inactive) and 20.2% (inactive); in the test with MDA-MB-231 breast it was 43.3% (inactive) and 35.6% (inactive); in the test on RXF 393 renal, -6.16% (active) and -13.6% (active); in the test with SF-268 CNS it was 37.2% (inactive) and 22.8% (inactive). The growth was -58.7% (active) and 16.4% (inactive) in the test with SF-295 CNS; -83.3% (active) and 13.6% (inactive) in the test with SF-539 CNS; 4.5% (active) and -6.8% (active) with UACC-257 melanoma; 37.4% (inactive) and 24% (inactive) with M14 melanoma.
